# According to PubChem BioAssay:
# A number with no mark means an inactive call. A call without a number means that no potency is given here. For part of these data: Potency and affinity values are given separately. The source made the active and inactive calls. Unless noted, how the calls were made is not given here.
# Assays:
# [1] = antimalarial activity against Dd2 strain (AID 2302;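 active means growth inhibition above 50% at the single 2 µM test dose, taken to imply half-maximal potency below 2 µM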); conditions: P. falciparum Dd2 in RBCs, LDH growth readout, 72 h; at 2 µM; active compounds read high
# [2] = human hepatoma cell viability loss – ATP luminescence, cytotoxicity control for P. falciparum antimalarial project, primary screen (AID 2303;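 active means inhibition above 50%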); conditions: HepG2 viability, 24-48 h, at 10 µM, active compounds read high
# [3] = target: L-lactate dehydrogenase (Plasmodium falciparum (isolate CDC / Honduras)) (UniProt Q27743); experiment: PfLDH activity inhibition – cell lysate, 3D7 strain, counter-screen for P. falciparum growth inhibition project (AID 2304); conditions: P. falciparum 3D7 crude extract, LDH APAD/NBT absorbance; at 2 µM; active compounds read high
# [4] = inhibition of 3D7 malaria parasite growth – strain 3D7 (AID 2306); conditions: P. falciparum 3D7 erythrocytic growth, LDH absorbance, 72 h; at 2 µM; active compounds read high
# [5] = target: Calcium-dependent protein kinase 1 (Plasmodium falciparum (isolate 3D7)) (UniProt P62344); experiment: PfCDPK1 kinase inhibitors, biochemical, TCAMS library (AID 1159585; cut-off not given, nearly all actives have IC50 up to about 0.98 µM;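 further: inhibitors leave more ATP so luminescence rises with inhibition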); conditions: recombinant PfCDPK1, Kinase-Glo ATP depletion luminescence
# [6] = target: Plasmodium falciparum protein kinase 6 (PK6, PF3D7_1337100) (UniProt Q8IDW1); experiment: PfPK6 kinase inhibitors, biochemical, TCAMS library (AID 1159586); conditions: recombinant PfPK6, Kinase-Glo ATP depletion luminescence
# [7] = target: Protein kinase 7 (PK7), Plasmodium falciparum 3D7 (PF3D7_0213400) (UniProt Q7YTF7); experiment: inhibition of Plasmodium PK7 catalytic activity – biochemical, TCAMS antimalarial set, Kinase-Glo luminescence (AID 1159587); conditions: recombinant PfPK7, Kinase-Glo ATP depletion luminescence
# [8] = target: Calcium-dependent protein kinase 4 (Plasmodium falciparum (isolate 3D7)) (UniProt Q8IBS5); experiment: PfCDPK4 kinase inhibitors, biochemical, TCAMS library (AID 1159588; cut-off not given, nearly all actives have IC50 up to about 0.91 µM); conditions: recombinant PfCDPK4, Kinase-Glo ATP depletion luminescence
# Sequence of Calcium-dependent protein kinase 4 (Plasmodium falciparum (isolate 3D7)) (Q8IBS5 whole entry, looked up): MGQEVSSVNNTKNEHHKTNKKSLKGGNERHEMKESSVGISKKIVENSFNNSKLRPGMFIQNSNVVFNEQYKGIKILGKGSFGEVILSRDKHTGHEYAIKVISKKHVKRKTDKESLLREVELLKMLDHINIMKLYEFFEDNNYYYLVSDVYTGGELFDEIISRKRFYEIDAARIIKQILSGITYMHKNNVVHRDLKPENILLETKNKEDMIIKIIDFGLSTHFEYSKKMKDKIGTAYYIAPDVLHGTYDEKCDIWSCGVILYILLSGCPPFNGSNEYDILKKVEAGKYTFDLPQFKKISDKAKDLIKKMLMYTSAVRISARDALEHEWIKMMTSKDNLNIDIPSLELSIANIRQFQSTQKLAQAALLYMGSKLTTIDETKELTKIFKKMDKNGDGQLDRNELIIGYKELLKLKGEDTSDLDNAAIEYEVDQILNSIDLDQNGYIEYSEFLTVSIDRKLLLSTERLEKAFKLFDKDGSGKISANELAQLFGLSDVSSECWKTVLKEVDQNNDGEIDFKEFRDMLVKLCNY
# Sequence of L-lactate dehydrogenase (Plasmodium falciparum (isolate CDC / Honduras)) (Q27743 whole entry, looked up): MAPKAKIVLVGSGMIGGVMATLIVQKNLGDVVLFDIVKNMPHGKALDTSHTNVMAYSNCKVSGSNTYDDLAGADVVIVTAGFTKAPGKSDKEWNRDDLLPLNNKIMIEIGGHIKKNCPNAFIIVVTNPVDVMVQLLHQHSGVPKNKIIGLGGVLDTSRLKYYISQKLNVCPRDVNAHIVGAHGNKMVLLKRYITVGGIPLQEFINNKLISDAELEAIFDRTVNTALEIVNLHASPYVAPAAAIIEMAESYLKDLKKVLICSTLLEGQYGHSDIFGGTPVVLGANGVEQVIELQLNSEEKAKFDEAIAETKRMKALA
# Sequence of Protein kinase 7 (PK7), Plasmodium falciparum 3D7 (PF3D7_0213400) (Q7YTF7 1-343): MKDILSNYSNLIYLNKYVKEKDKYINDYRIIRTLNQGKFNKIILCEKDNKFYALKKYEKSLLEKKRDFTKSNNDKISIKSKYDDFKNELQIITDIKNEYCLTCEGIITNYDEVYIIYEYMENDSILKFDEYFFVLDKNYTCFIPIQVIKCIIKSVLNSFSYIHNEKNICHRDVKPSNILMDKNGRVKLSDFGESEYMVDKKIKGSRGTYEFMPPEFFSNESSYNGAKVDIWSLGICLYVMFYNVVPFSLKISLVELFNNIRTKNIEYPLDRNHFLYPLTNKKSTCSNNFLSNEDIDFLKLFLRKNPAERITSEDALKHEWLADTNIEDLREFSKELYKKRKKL
# Sequence of Plasmodium falciparum protein kinase 6 (PK6, PF3D7_1337100) (Q8IDW1 1-305): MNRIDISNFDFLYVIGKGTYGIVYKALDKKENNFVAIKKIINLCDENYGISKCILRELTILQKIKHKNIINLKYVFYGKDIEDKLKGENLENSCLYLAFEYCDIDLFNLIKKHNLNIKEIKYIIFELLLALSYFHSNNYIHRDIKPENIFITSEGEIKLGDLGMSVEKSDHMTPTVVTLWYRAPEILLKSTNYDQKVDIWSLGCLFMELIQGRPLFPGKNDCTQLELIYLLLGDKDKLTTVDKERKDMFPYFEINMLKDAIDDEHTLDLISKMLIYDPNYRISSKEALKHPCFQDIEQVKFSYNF
# Sequence of Calcium-dependent protein kinase 1 (Plasmodium falciparum (isolate 3D7)) (P62344 whole entry, looked up): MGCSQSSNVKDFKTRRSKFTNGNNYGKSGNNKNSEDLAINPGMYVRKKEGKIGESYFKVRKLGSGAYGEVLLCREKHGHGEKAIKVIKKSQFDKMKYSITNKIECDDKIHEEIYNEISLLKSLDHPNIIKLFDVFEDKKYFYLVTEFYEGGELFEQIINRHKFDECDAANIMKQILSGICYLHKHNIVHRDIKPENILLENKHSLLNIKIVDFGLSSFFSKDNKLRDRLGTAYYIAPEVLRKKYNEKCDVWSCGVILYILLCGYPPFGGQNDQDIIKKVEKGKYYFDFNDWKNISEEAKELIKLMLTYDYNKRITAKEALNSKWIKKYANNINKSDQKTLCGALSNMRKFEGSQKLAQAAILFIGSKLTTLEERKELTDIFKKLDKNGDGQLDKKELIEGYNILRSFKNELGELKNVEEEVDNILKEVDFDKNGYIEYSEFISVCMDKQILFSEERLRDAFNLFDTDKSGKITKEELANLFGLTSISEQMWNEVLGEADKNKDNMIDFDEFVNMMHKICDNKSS
Structure (SMILES),growth inhibition [1],inhibition [2],inhibition [3],growth inhibition [4],outcome [5],outcome [6],outcome [7],outcome [8]
CCN(CC)CCN(Cc1ccc(-c2ccc(Cl)cc2)cc1)C(=O)Cn1c(CCc2cccc(F)c2F)nc(=O)c2ccccc21,75% (active),45%,-4%,101% (active),inactive,inactive,inactive,inactive
Cc1cc(NN=Cc2ccc(F)cc2)c2ccc(C(F)(F)F)cc2n1,24%,4%,-2%,95% (active),inactive,inactive,inactive,inactive
Cc1ccccc1CCNC(=O)c1ccc(N2CCN(c3ccncc3)CC2)nc1,20%,10%,-3%,95% (active),inactive,inactive,inactive,inactive
O=C(O)C[C@H](NC(=O)CCCNC(=O)c1cccc(-c2ccc(Cl)c(Cl)c2)c1)C(=O)O,-4%,5%,-3%,91% (active),inactive,inactive,inactive,inactive
COc1cc2nc(N(C)C)nc(Nc3ccc4c(cnn4Cc4ccccc4)c3)c2cc1OC,102% (active),90% (active),-4%,100% (active),inactive,inactive,inactive,inactive
COc1cccc(NC(=O)Nc2ccc(-c3oc(C(=O)NCC(c4ccccc4)N(C)C)cc3-c3ccncc3)cc2)c1 (stereo not drawn),99% (active),6%,2%,101% (active),inactive,inactive,inactive,inactive
O=C(NC1CCCCC1)N(CCCn1ccnc1)Cc1csc(-c2ccc(CNCc3ccccc3)cc2)n1,48%,5%,0%,97% (active),inactive,inactive,inactive,inactive
COc1cccc(CN2CCCN(Cc3cccc(NC(=O)c4cc5ccccc5s4)c3)CC2)c1,16%,17%,-9%,89% (active),inactive,inactive,inactive,inactive
Cc1cc(N[C@@H](CC(C)C)C(=O)NCCOc2ccccc2)nc(NCC2CCCCC2)n1,53% (active),24%,-1%,97% (active),inactive,inactive,inactive,inactive
CN1CCC(N2CCN(Cc3cccc(-c4ccc(-c5nc6ccc(F)cc6[nH]5)cc4)c3)CC2)CC1,100% (active),92% (active),3%,100% (active),inactive,inactive,inactive,inactive
O=C(Nc1ccc(C(=O)N2CCN(CCN3CCN(c4cccc(C(F)(F)F)c4)CC3)CC2)cc1)c1ccc(C(F)(F)F)cc1,28%,39%,0%,95% (active),inactive,inactive,inactive,inactive
COc1cccc(C(=O)NC(c2ccccc2OC)c2cc(Cl)c3cccnc3c2O)c1 (stereo not drawn),36%,58% (active),4%,91% (active),inactive,inactive,inactive,inactive
O=S(=O)(Nc1ccc(-c2ccc(CN3CCCC3)cc2)cc1)c1cccc2cccnc12,10%,37%,-8%,91% (active),inactive,inactive,inactive,inactive
c1cc(C2=N[C@H]3CCCC[C@@H]3N2)ccc1OCCCCCOc1ccc(C2=N[C@@H]3CCCC[C@H]3N2)cc1,23%,80% (active),-5%,101% (active),inactive,inactive,inactive,inactive
CC(C)(C)c1nn(-c2ccccc2)c2[nH]c(=O)c(CNC3CCCCC3)cc12,76% (active),6%,3%,83% (active),inactive,inactive,inactive,inactive
COc1ccc2ccc(F)c(CC(=O)N3CCOC(CNCc4cccc(-c5ccsc5)n4)C3)c2n1 (stereo not drawn),1%,1%,3%,92% (active),inactive,inactive,inactive,inactive
O=C(/C=C/c1ccc(Cl)c(Cl)c1)NCCCCN1CCCN(C(=O)Nc2ccc(C(F)(F)F)cc2)CC1,-1%,35%,5%,94% (active),inactive,inactive,inactive,inactive
O=C(Nc1cccc([N+](=O)[O-])c1)N(Cc1ccc(Cl)c(Cl)c1)C1CCNCC1,-2%,17%,-2%,99% (active),inactive,inactive,inactive,inactive

Structure (SMILES),growth inhibition [1],inhibition [2],inhibition [3],growth inhibition [4],outcome [5],outcome [6],outcome [7],outcome [8]
CC(C)CN(c1nc(C(=O)NNC(=O)[C@H](CC2CC2)NC(=O)c2cc3cc(OCCN4CCCCC4)ccc3o2)cs1)C1CC1,98% (active),2%,-4%,97% (active),inactive,inactive,inactive,inactive
NC(=O)c1cccc(C(=O)Nc2cccc(-c3cccc(-c4nc5ccc(F)cc5[nH]4)c3)c2)c1,73% (active),47%,1%,100% (active),inactive,inactive,inactive,inactive
Cc1ccc(Nc2nc(NN=Cc3cccc(O)c3)nc(Nc3ccc([N+](=O)[O-])cc3)n2)cc1C,69% (active),-2%,5%,101% (active),inactive,inactive,inactive,inactive
Cc1nc2c(c(O)c1Cl)-c1ccc(Oc3cccc(C(F)(F)F)c3)cc1C2=O,95% (active),25%,-6%,94% (active),inactive,inactive,inactive,inactive
Cc1noc(C)c1-c1cccc(CNCc2ccc(-c3ccc(-c4nc5c(C)cccc5[nH]4)cc3)cc2)c1,95% (active),28%,5%,102% (active),inactive,inactive,inactive,inactive
CC(C)c1ccc(NC(=O)NC2CCN(CCCCCN(C)C(=O)/C=C/c3ccc(Cl)c(Cl)c3)C2)cc1 (stereo not drawn),3%,28%,-2%,99% (active),inactive,inactive,inactive,inactive
CCN(CC)CCCCOc1ccc2c(c1)C(=O)c1cc(OCCCCN(CC)CC)ccc1-2,44%,24%,-6%,102% (active),inactive,inactive,inactive,inactive
CC(=O)Nc1ccc(C(=O)Nc2ccc(-c3cccc(-c4nc5ccc(F)cc5[nH]4)c3)cc2)cn1,84% (active),13%,-2%,100% (active),inactive,inactive,inactive,inactive
c1ccc(-n2ncc(CNCc3ccc(-c4ccc(-c5nc6ccccc6[nH]5)s4)cc3)n2)cc1,46%,27%,4%,93% (active),inactive,inactive,inactive,inactive
Cc1c(-c2cccc(Br)c2)[nH]c2nc(N)nc(N)c12,61% (active),8%,-4%,100% (active),inactive,inactive,inactive,inactive
CCOC(=O)CCCCOc1c(OC)cc(Cc2cnc(N)nc2N)cc1OC,0%,-8%,5%,95% (active),inactive,inactive,inactive,inactive
CC[C@H](C)CNC(=O)c1cncc(-c2cccc(CN(C)C3CCN(C)CC3)c2)c1,59% (active),9%,1%,101% (active),inactive,inactive,inactive,inactive
Cc1cc(Nc2ccc(C)c(C)c2)n2nc(C)nc2n1,45%,10%,-5%,95% (active),inactive,inactive,inactive,inactive
c1cncc(CCNCc2ccc(-c3ccc(-c4nc5ccccc5[nH]4)s3)cc2)c1,99% (active),35%,-3%,101% (active),inactive,inactive,inactive,inactive
Cc1cc(C)c(C(=O)Nc2ccc3nc(C)cc(N)c3c2)c(C)c1,14%,12%,4%,84% (active),inactive,inactive,inactive,inactive
CC(C)N1CCN(C(=O)c2ccc(CNCCCN3CCN(c4cccc(Cl)c4Cl)CC3)s2)CC1,44%,51% (active),-3%,102% (active),inactive,inactive,inactive,inactive
O=C(Nc1cccnc1)c1cc(C(=O)Nc2cccnc2)cc([N+](=O)[O-])c1,100% (active),-12%,-2%,100% (active),inactive,inactive,inactive,inactive
Cc1nc2ccccc2n1C1C[C@H]2CC[C@@H](C1)N2CCCC1(c2ccccc2)CCN(C(=O)OCc2ccccc2)CC1 (stereo partly drawn),29%,46%,-4%,90% (active),inactive,inactive,inactive,inactive
